From PubChem BioAssay
This is a sample that favours compounds with a hit; in the whole collection about 2.1% have one here.
TNAP act DEA = human TNAP enzyme activators, primary screen, biochemical, luminescent, intermediate phosphate acceptor level; Alkaline phosphatase, tissue-nonspecific isozyme (Homo sapiens), P05186; purified TNAP, CDP-star luminescence, 100 mM DEA, 30 min; active compounds read high; scale: 0 levamisole-inhibited, 1 vehicle-only enzyme; activation factor at 20 µM; 64,000 tested, under 10 active; AID 813, 2007;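 active = activation factor of at least 2 at 20 µM, relative to controls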
Target sequence (P05186 whole entry, looked up): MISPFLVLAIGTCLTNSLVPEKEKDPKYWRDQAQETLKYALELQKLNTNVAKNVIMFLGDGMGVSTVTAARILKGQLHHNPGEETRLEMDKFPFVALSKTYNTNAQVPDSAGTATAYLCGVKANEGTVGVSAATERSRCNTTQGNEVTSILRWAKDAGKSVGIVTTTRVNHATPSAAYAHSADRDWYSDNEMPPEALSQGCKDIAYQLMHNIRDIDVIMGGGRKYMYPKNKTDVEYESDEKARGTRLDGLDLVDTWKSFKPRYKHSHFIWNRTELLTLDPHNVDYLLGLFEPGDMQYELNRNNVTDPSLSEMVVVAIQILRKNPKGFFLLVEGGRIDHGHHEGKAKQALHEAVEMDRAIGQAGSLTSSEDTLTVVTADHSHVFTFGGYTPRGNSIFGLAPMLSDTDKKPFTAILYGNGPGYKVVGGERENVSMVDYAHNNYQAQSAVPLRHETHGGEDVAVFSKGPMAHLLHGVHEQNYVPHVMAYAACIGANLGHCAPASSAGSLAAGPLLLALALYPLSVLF
NFkB transloc pot = enhancers of NFkB p65 translocation in HUVEC – imaging, IL-1B stimulus, high-content imaging, primary screen; HUVEC IL-1B NFkB p65 nuclear translocation imaging; activation, % at 2 µM; hit rate 0.3% among 94,000;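 active = activation above 40%, about the mean plus 3 SD, also judged a hit on visual image review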;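 also: percent activation is computed from the nuclear over cytoplasmic p65 intensity ratio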
PLAP activator = PLAP enzyme activators, biochemical, luminescence, HTS; activation fold at 20 µM; Alkaline phosphatase, placental type (Homo sapiens), P05187; AID 696, 2007; hit rate 1.2% among 96,000; purified PLAP enzyme, luminescent substrate read-out; active compounds read high; in the data active = activation fold above about 2
NFkB transloc inh = inhibitors of IL-1B driven NFkB p65 nuclear import, primary screen, imaging, HUVEC, IL-1B stimulus, high-content imaging; HUVEC IL-1B NFkB p65 nuclear translocation imaging; inhibition, % at 2 µM; hit rate 0.43% among 94,000; AID 796, 2007;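 active = inhibition above about 30% together with a positive call from visual inspection of the well image, limit read from the data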;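 also: nuclear over cytoplasmic p65 intensity ratio measured by imaging; 0% = IL-1B stimulated DMSO wells and 100% = unstimulated DMSO wells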
HUVEC tox IL1B = cytotoxicity in IL-1B stimulated HUVEC, primary screen, cytotoxicity control for IL-1B NFkB translocation project, imaging, Hoechst nuclear count, IL-1B stimulus; HUVEC cell count loss; cell count reduction, % at 2 µM; hit rate 0.41% among 94,000;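 active = cell count reduction more than 3 SD above the screen-wide mean, cut at about 70% in these data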;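 also: normalized per plate to untreated control cells as the no-loss baseline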
Numbers without * were called inactive; ? = inconclusive; / = not tested or not shown.

SMILES | TNAP act DEA | NFkB transloc pot | PLAP activator | NFkB transloc inh | HUVEC tox IL1B
Cn1ccnc1C(O)c1cc(C(C)(C)C)c(O)c(C(C)(C)C)c1 (configuration not stated) | 1.1 | 0 | 2.2* | 0 | 27
Cc1cccc(NC(=O)C2NC(=O)CC2c2ccccc2)c1C (configuration not stated) | / | 32 | 1.2 | -32 | -7
O=C(OCn1ncc(Cl)c(Cl)c1=O)c1ccc(C(F)(F)F)cc1 | / | -41 | 1.1 | 41* | 2
Cc1ccc(NC(=O)CSc2nc3ccccc3c(=O)n2CCCN2CCCCC2)cc1C | / | 12 | 2.6* | -12 | 16
CCOC(=O)c1ccc(Nc2cc(C)nc3ncnn23)cc1 | 0.9 | / | 2* | / | /
CC(=O)Nc1nc(N2C(=O)c3ccccc3C2=O)n(-c2ccccc2)n1 | 1 | -9 | 1.5 | 9 | 1
CC(=O)c1sc(NC(=O)C(C)C)nc1C | / | -98 | 1 | 98* | -19
CCN(CC)CCNc1nc2c(c(=O)[nH]c(=O)n2C)n1CC(O)COc1ccc(Cl)cc1Cl (configuration not stated) | 1 | 7 | 2* | -7 | -3
Cc1cc(C)nc(NC2=NCC(=O)N2c2cccc(Cl)c2)n1 | 0.8 | 13 | 2.1* | -13 | -31
C=CCNC(=S)NNC(=O)COc1cccc(Cl)c1 | / | 2 | 0.9 | -3 | -13
S=c1[nH]nc(-c2cc(-c3ccco3)[nH]n2)n1-c1ccccc1 | / | -35 | 2.1* | 35* | -4
CCOC(=O)N1CCC(Nc2c(NCCCN(C)Cc3ccccc3)c(=O)c2=O)CC1 | 0.9 | 42* | 1.3 | -42 | -7
CC(C)(C)c1cc(CN2CCCCC2)cc(C(C)(C)C)c1O | / | -5 | 1 | 5 | 0
O=C(OCC(=O)N1CCCC1)c1cncc(Br)c1 | 0.9 | -98 | 1 | 98* | 88*
Cc1n[nH]c(C)c1CCc1nc2c3ccccc3nc(SCC(=O)Nc3ccccc3F)n2n1 | / | -9 | 2.2* | 9 | 86*
Cc1ccc(N2C(=O)CC2(C#N)c2ccc(OCc3ccccc3)cc2)cc1 (configuration not stated) | / | 0 | 0.8 | 0 | 4
CC(c1ccccc1)n1cc(C(=O)NCCN2CCOCC2)nn1 (configuration not stated) | 0.9 | 53* | / | -53 | 12
COc1ccccc1NC(=O)Cn1nnc(-c2ccccc2NC(=O)c2cc3ccccc3oc2=O)n1 | / | 0 | 1.1 | 0 | 8
COc1ccc(C(=O)c2ccc(N3CCN(C(=O)c4ccc(F)cc4)CC3)c(F)c2)cc1Br | / | 16 | 1.4 | -16 | -8
Cc1nc2ncnn2c(C)c1Cc1ccc(Cl)cc1F | 1 | / | / | / | /
O=C(O)CCc1cc(I)c(Oc2ccc(O)c(I)c2)c(I)c1 | 0.9 | / | / | / | /
COc1cc(C2CC(=O)c3c([nH]c(C(=O)OCCOC(C)C)c3C)C2)cc(OC)c1OC (configuration not stated) | 0.9 | -2 | 1.3 | 2 | 2
Cc1c(C(=O)NCc2ccco2)oc2ccc(S(=O)(=O)N3CCC4(CC3)OCCO4)cc12 | 0.6 | -32 | 1.3 | 32* | -2
COc1cc(OC)nc(NC(=O)NS(=O)(=O)c2ccc(OC(F)(F)F)cc2)n1 | 0.9 | -3 | 1.1 | 4 | -26
O=C(O)CNC(=O)c1ccccc1NC(=O)c1ccco1 | 0.9 | 29 | 0.9 | -29 | -73
SMILES | TNAP act DEA | NFkB transloc pot | PLAP activator | NFkB transloc inh | HUVEC tox IL1B
CCC(C)(C)NC(=O)CN(C(=O)CNS(=O)(=O)c1ccc(C)cc1)c1ccc2c(c1)OCCO2 | 0.9 | -12 | 2* | 12 | 13
CCC1(CC)Cc2ccccc2C(Nc2c(C)n(C)n(-c3ccccc3)c2=O)=N1 | / | 4 | 2* | -4 | -5
COc1ccccc1C(=O)Nc1nnc(-c2ccc3c(c2)CCCC3)o1 | 0.9 | -53 | 1.8 | 53* | -14
Cc1cc(S(=O)(=O)Nc2c(C(=O)O)[nH]c3ccccc23)ccc1F | 0.7 | 0 | 2* | 0 | 5
Cc1cc(=O)[nH]c(-n2[nH]c3c(c2=O)CCCC3)n1 | / | -10 | 2.6* | 10 | 28
CCOC(=O)c1[nH]c2cc3c(cc2c1NC(=O)CN1CCc2ccccc2C1)OCO3 | 0.9 | 2 | 1.1 | -2 | 7
O=C1CC(C(=O)O)C2(CCCC2)O1 (configuration not stated) | / | -9 | / | 9 | 4
O=C(c1csc2ccccc12)N1CCN(c2ccc(Cl)c(Cl)c2)CC1 | / | -62 | 0.9 | 62* | 2
CCCCn1c(=O)nc2n(-c3ccccc3)c3ccccc3cc-2c1=O | / | 92* | 1.2 | -92 | -52
COc1ccc(NC(=O)C2CCCCN2N)cc1OC (configuration not stated) | / | 41* | / | -41 | -38
CNc1c([N+](=O)[O-])cnn1-c1ccc(Cl)cc1 | / | 9 | 1.2 | -9 | -46
Cn1c(COc2ccc3ccccc3c2)nnc1SCC(=O)OC1CCCCC1 | / | 41* | / | -41 | 51
CCOC(=O)CCc1c(C)c2ccc(OCc3cc([N+](=O)[O-])ccc3OC)cc2oc1=O | / | 3 | 0.9 | -3 | -33
O=C(NC(Cc1ccccc1)c1ccc2c(c1)OCCCO2)c1ccc(F)cc1 (configuration not stated) | / | 44* | 1.8 | -44 | -6
CC1(C)C=C(c2ccc(O)cc2)CC(C)(C)N1 | 0.9 | -45 | 0.8 | 45* | -44
CC(C)Cn1c(N)c(C(=O)NCC2CCCO2)c2nc3ccccc3nc21 (configuration not stated) | 1.1 | ? | 2* | -44 | -1
Cc1ccc2nc(SCC(=O)Nc3cc(C)on3)[nH]c2c1 | 1.1 | ? | 1.9 | -42 | -13
O=C(O)CN(Cc1ccccc1)S(=O)(=O)c1ccc(F)cc1 | 1 | -1 | 1.1 | 1 | -11
CCCCCCc1nc2ccccc2c(=O)n1NC(=O)c1c(O)c2cccc3c2n(c1=O)CC3 | / | 9 | / | -9 | -23
CC(C)(C)c1nn(-c2ccccc2)c2[nH]c(=O)c(CNCc3ccco3)cc12 | 0.9 | -7 | 2.4* | 6 | -21
CCOC(=O)c1cnc(Nc2nc3ccccc3o2)nc1CN1CCN(c2ccccc2)CC1 | 0.9 | 2 | / | -2 | -6
CCCC/C(O)=N\S(=O)(=O)c1ccc(N=NN(C)C)cc1 | / | 17 | / | -17 | 6
COc1ccc(S(=O)(=O)N(CC(N)=O)C2CCCCC2)cc1Cl | 0.9 | 25 | 1.5 | -25 | 93*
CCc1nc2ccccc2n1CCC(C)C | 0.9 | 25 | 1 | -25 | 4
Cc1nn(Cc2cccc(C(=O)N3N=C(C(F)F)CC3(O)C(F)F)c2)c(C)c1[N+](=O)[O-] (configuration not stated) | / | 3 | 1.5 | -3 | 8
SMILES | TNAP act DEA | NFkB transloc pot | PLAP activator | NFkB transloc inh | HUVEC tox IL1B
C=CCNC(=S)NNC(=O)c1ccc(OC(C)C)cc1 | / | -4 | 2.4* | 4 | 4
O=C(COC(=O)c1ccccc1C(=O)c1ccc(Cl)c([N+](=O)[O-])c1)NC1CCCCCC1 | / | -83 | 1.4 | 83* | 47
CCOc1cc(C(=O)Nc2cccc3ncccc23)cc(OCC)c1OCC | / | -10 | 1.6 | -7 | 29
CC12Cc3ccc4ccccc4c3C=C1C[N+](C)(C)C2 (configuration not stated) | / | -49 | 1.1 | 49* | -3
O=C(Nc1ccc(NC(=S)NC(=O)C(c2ccccc2)c2ccccc2)cc1)c1ccccc1 | / | -6 | / | 6 | -4
CCOC(=O)c1c(NC(=O)C2CCCO2)sc(C(=O)OC(C)(C)C)c1C (configuration not stated) | / | -99 | 1.7 | 99* | 19
